MRP resist rev – reversal of MRP1-mediated doxorubicin resistance, primary screen, H69AR cells, doxorubicin co-treatment | AID 602, 2007 | 85,000 tested, 0.04% active | H69AR cells + 2 uM doxorubicin, CellTiter-Glo, 72 h | differential viability (reversal), % at 10 µM;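 active = viability drop by adding the cancer drug above about 55%, with treated viability meeting a 40% cutoff, limit read from the data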;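 note: viability without doxorubicin minus viability with 2 µM doxorubicin for each compound; larger differential means the compound sensitizes cells more to doxorubicin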
CYP2C19 activ – human CYP2C19 activators, primary screen, biochemical, luminescence. Cytochrome P450 2C19 (Homo sapiens), P33261. 96,000 tested, under 10 active. activation factor at 5 µM. recombinant CYP2C19, luciferin-H EGE luminescence; active compounds read high; 0 = fully inhibited enzyme, 1 = untreated enzyme;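 active = activation factor of at least 2 at 5 µM in the primary screen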;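 note: 0 = wells with 2.5 mM tranylcypromine and 1 = vehicle-only wells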
CYP2C9 inh – blockers of cytochrome P450 2C9 activity – biochemical, luminescence, ADME assay, primary screen; P11712; CYP2C9 Supersomes, luciferin-H conversion; inhibition, % at 5 µM; 96,000 tested, 20% active; AID 777, 2007;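 active = blocking of liver enzyme CYP2C9 beyond about 50% at 5 µM, limit read from the data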
Target sequence (P11712 whole entry, looked up): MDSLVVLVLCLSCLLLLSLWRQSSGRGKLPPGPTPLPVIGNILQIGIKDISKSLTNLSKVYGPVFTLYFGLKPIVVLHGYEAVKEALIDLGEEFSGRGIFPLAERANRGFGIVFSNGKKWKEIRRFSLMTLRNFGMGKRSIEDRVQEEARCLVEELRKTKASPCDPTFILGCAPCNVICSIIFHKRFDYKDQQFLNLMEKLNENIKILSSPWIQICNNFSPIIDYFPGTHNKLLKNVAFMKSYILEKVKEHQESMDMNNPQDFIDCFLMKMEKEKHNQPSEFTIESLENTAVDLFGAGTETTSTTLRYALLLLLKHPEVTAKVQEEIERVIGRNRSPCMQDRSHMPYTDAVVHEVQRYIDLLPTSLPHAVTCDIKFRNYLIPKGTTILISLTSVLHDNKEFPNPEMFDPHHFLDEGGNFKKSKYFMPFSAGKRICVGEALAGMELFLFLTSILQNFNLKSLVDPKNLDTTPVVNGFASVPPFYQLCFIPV
CYP2C19 inh – blockers of cytochrome P450 2C19 activity – biochemical, luminescence, ADME assay, primary screen; inhibition, % at 5 µM; CYP2C19 Supersomes, luciferin-H EGE luminescence, 30 min; P33261; 96,000 tested, 21% active; AID 778, 2007;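 active = CYP2C19 inhibition above a set limit at 5 µM in the primary screen, cut at about 50% in these data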;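 note: plate controls were negative control wells for no effect and 2.5 mM tranylcypromine positive control for full effect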
MRP1 act – H69AR viability gain despite doxorubicin, primary screen, MRP-1 activator project, H69AR cells, CellTiter-Glo; AID 799, 2007; viability increase, % at 10 µM; viability rescue; 140,000 tested, 0.61% active;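 active = viability gain under doxorubicin at or above a set limit, the compound median plus 3 SD, cut at about 4.7% in these data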;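 note: MRP-1 overexpressing cells given doxorubicin 25 µM after compound pretreatment; 18-22 h compound pretreatment then 72 h with doxorubicin before readout; 0% = doxorubicin-only wells and 100% = vehicle-treated cells without doxorubicin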
CYP2C9 act – human CYP2C9 activators, primary screen, biochemical, luminescence | recombinant CYP2C9, luciferin-H conversion; active compounds read high; factor 1 = untreated enzyme, 0 = blocked | AID 1024, 2008 | activation factor at 5 µM | 96,000 tested, 1.4% active | Cytochrome P450 2C9 (Homo sapiens), P11712;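 active = activation factor of 2 or more for CYP2C9 at a 5 µM dose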;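 note: 0 = sulfaphenazole-blocked wells and 1 = vehicle-only wells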
* marks the source's active call; other numbers are inactive results. Only some compounds are listed: those with a hit (about 21% of all), similar ones and a draw of the others.

Cc1cc(C(=O)OCC(=O)N2CCN(c3ccccc3)CC2)c2ccccc2n1 was read as MRP resist rev 11, CYP2C19 activ 0.6, CYP2C9 inh -175, CYP2C19 inh 39, MRP1 act 0 and CYP2C9 act 2.8*.
COc1ccc(C2C(C(=O)NCCN3CCOCC3)c3ccccc3C(=O)N2C2CCCCC2)cc1 (stereo unspecified) was read as MRP resist rev -10 and MRP1 act -3.
For CC(C)(C)c1[nH]nc2c1C(C1C=CCCC1)C(C#N)=C(N)O2 (stereo unspecified) the results were MRP resist rev -2, CYP2C19 activ 0.6, CYP2C9 inh 48, CYP2C19 inh 36, MRP1 act -4 and CYP2C9 act 0.5.
For CCOC(=O)CSc1nnc(SCCN2C(=O)c3ccccc3C2=O)s1 the results were MRP resist rev 7, CYP2C19 activ 0.6, CYP2C9 inh 83*, CYP2C19 inh 42, MRP1 act 0 and CYP2C9 act 0.2.
Screening COc1ccc(-c2nc(CSCC(=O)N3CCc4ccccc4C3)c(C)o2)cc1OC returned MRP resist rev 3, CYP2C19 activ 0.8, CYP2C9 inh 16, CYP2C19 inh 16, MRP1 act -3 and CYP2C9 act 0.8.
`CSc1nsc(SCc2ccc(F)cc2)n1` gave MRP resist rev -58, CYP2C19 activ 0.2, CYP2C9 inh 9, CYP2C19 inh 79*, MRP1 act 0 and CYP2C9 act 0.9.
Cc1cccc(NC(=O)c2ccccc2C(=O)O)c1 was read as MRP resist rev 6, CYP2C19 activ 1.1, CYP2C9 inh -22, CYP2C19 inh -14, MRP1 act -3 and CYP2C9 act 1.2.
Screening S=c1[nH]nc(COc2ccccc2)n1/N=C/C(Cl)=C/c1ccccc1 returned CYP2C19 activ 0.9, CYP2C9 inh 39, CYP2C19 inh 14, MRP1 act -2 and CYP2C9 act 0.6.
`COc1ccc(-n2nnnc2SCC(=O)NCc2ccco2)cc1OC` gave MRP resist rev 14, CYP2C19 activ 0.8, CYP2C9 inh -124, CYP2C19 inh 19, MRP1 act 0 and CYP2C9 act 2.2*.
For COc1ccc(C(C)=O)cc1CSc1nnc(Nc2ccc(C)cc2C)s1 the results were MRP1 act 1.
For CCCNS(=O)(=O)c1ccc(NC(=O)c2ccccn2)cc1 the results were MRP resist rev 52, CYP2C19 activ 0.4, CYP2C9 inh 85*, CYP2C19 inh 57*, MRP1 act -3 and CYP2C9 act 0.1.
Screening CCOc1ccc(C(=O)N2CCCN(C(=O)c3ccc(OCC)cc3)CC2)cc1 returned CYP2C19 activ 0.7, CYP2C9 inh 61*, CYP2C19 inh 30, MRP1 act -3 and CYP2C9 act 0.4.
For Cn1c(NCc2ccco2)nc2ccccc21 the results were MRP resist rev 4, CYP2C19 activ 0.8, CYP2C9 inh -14, CYP2C19 inh 17, MRP1 act 0 and CYP2C9 act 1.1.
COC(=O)c1cc2oc3ccccc3c2n1Cc1ccccn1 was read as MRP resist rev -3, CYP2C19 activ 0.3, CYP2C9 inh 51*, CYP2C19 inh 73*, MRP1 act 1 and CYP2C9 act 0.5.
Screening S=C(Nc1ccccc1)N1N=CCC1c1ccccc1 (stereo unspecified) returned MRP resist rev -9, CYP2C19 activ 0.3, CYP2C9 inh 26, CYP2C19 inh 66*, MRP1 act 0 and CYP2C9 act 0.7.
For COc1ccccc1CNC(=O)CCN1C(=O)COc2ccccc21 the results were MRP resist rev 12, CYP2C19 activ 0.5, CYP2C9 inh -65, CYP2C19 inh 50*, MRP1 act 0 and CYP2C9 act 1.7.
`O=C1/C(=C/c2cccnc2)Oc2cc(OS(=O)(=O)c3ccc(F)cc3)ccc21` gave MRP resist rev -24, CYP2C19 activ 0.6, CYP2C9 inh 84*, CYP2C19 inh 45, MRP1 act -1 and CYP2C9 act 0.2.
CCCc1ccc(C(=O)NNC(=O)c2ccc(Br)cc2)cc1 was read as MRP1 act 0.
Cc1ccc(C(=O)NC(=S)Nc2ccc(NC(=O)c3cccs3)cc2)cc1[N+](=O)[O-] was read as MRP1 act -1.
O=C(CCCOc1ccccc1)NCC1CCCO1 (stereo unspecified) was read as MRP resist rev 1, CYP2C19 activ 0.7, CYP2C9 inh -2, CYP2C19 inh 27, MRP1 act -1 and CYP2C9 act 1.
Screening CC1(C)Cc2nc(N)c(C(=O)NCCO)cc2CO1 returned MRP resist rev 4, CYP2C19 activ 1.1, CYP2C9 inh 16, CYP2C19 inh -6, MRP1 act 0 and CYP2C9 act 0.8.
Cc1cc(/C=C2\NC(=O)N(Cc3ccc(Cl)cc3)C2=O)c(C)n1C was read as MRP1 act 6.2*.
Screening CC(C)N(Cc1nc(-c2ccc(Cl)cc2)no1)C(=O)C12CC3CC(CC(C3)C1)C2 returned MRP resist rev 16, CYP2C19 activ 1, CYP2C9 inh 4, CYP2C19 inh 2, MRP1 act 0 and CYP2C9 act 1.
CCC(C)(C)n1nnnc1CN(Cc1ccc(Cl)cc1)Cc1ccco1 was read as MRP resist rev 16, CYP2C19 activ 0, CYP2C9 inh 96*, CYP2C19 inh 97*, MRP1 act -4 and CYP2C9 act 0.
Cc1cc(C)n2nc(SCc3cc(=O)n4c(C)cccc4n3)nc2n1 was read as MRP resist rev 12.
CCC(C)c1ccc(OCCn2ccnc2)cc1 (stereo unspecified) was read as MRP1 act -1.
`Cc1ccccc1S(=O)(=O)Cc1ccc(C(=O)O)o1` gave MRP resist rev 0, CYP2C19 activ 1.2, CYP2C9 inh -13, CYP2C19 inh -16, MRP1 act -1 and CYP2C9 act 1.1.
For CSc1nc2c(ccc3ccccc32)o1 the results were MRP resist rev 5 and MRP1 act 4.9*.
COc1ccc(S(=O)(=O)N2CCC(C(=O)N3CCc4ccccc4C3)CC2)cc1 was read as MRP resist rev -2, CYP2C19 activ 0.5, CYP2C9 inh -177, CYP2C19 inh 47, MRP1 act -2 and CYP2C9 act 2.8*.
CNC(=O)CSc1nnc(-c2ccncc2)n1Cc1ccccc1 was read as MRP resist rev 13, CYP2C19 activ 0.8, CYP2C9 inh 13, CYP2C19 inh 17, MRP1 act -2 and CYP2C9 act 0.9.
Screening COc1cc(CC(=O)OCC(=O)Nc2cccc([N+](=O)[O-])c2)cc(OC)c1OC returned MRP1 act 1.

Compound activity deposited in PubChem BioAssay by several laboratories.
